SMN2 splice up: increases expression of the SMN2 splice variant; HEK293 SMN2-luciferase splicing reporter, luminescence, 30-36 h; Potency, µM (highest dose often 46.1 µM), for the others: at the top dose activity change, positive = activation, actives largely listed as activators; hit rate 2.8% among 210,000; AID 1458; also: % of control where 0% means no effect; nearly all actives have a fitted effect of over 55% in size
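HEK293 cells carry an SMN2 […]–luciferase reporter in which exon 7 inclusion puts luciferase in frame. Cells were plated 10-12 h before compound addition, then incubated 30-36 h at 37C. ONE-Glo luminescence was read; sodium butyrate at 4.5 mM final served as control.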
Rab9 promoter act: activators of Rab9 promoter; Huh7 Rab9 promoter-luciferase reporter, luminescence, 24 h; Potency, µM (series often up to 9.22 µM), inactives show at the top dose activation, negative = inhibition, usual class: activators; hit rate 2.8% among 320,000; also: % of control where 0% means no effect; nearly all actives have a fitted effect of over 60% in size
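Luminescence from Amplite-detected luciferase (10 minutes, ambient) reports Rab9 promoter activation. Before that, stable Rab9-luciferase Huh7 cells (1500/well, reduced-serum OP-MEM I plus 10% FBS) were exposed to compound for 24 hours at 37C.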
p53 reactivation: mutant p53 re-activation in reporter cells; hit rate 0.063% among 320,000; Potency, µM (titrated, usually from 92.2 µM), for the others: at the highest dose activity change, positive = activation, most hits filed as activators; H1299 p53-A138V BP100-luciferase reporter, luminescence, 24 h; also: % of control where 0% means no effect; nearly all actives have a fitted effect of over 45% in size
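p53-null H1299 cells stably carrying temperature-sensitive p53-A138V and a BP100-luciferase reporter were pinned with compounds (4-point, 1:5 series) and held 24 hrs at 37 deg C. Luminescence was read 10 min after detection reagent.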
FLuc modulator: firefly luciferase modulation, counter-screen for miR-21 project | AID 588342 | purified FLuc, Km substrates, luminescence inhibition | P08659 | hit rate 6.9% among 360,000 | Potency, µM (highest dose often 57.5 µM), for inactives: top-dose activity change, negative = inhibition, most hits filed as inhibitors;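 also: plate controls were vehicle for no effect and reference inhibitor for full effect; nearly all actives have a fitted effect of over 55% in size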
Target sequence (P08659 whole entry, looked up): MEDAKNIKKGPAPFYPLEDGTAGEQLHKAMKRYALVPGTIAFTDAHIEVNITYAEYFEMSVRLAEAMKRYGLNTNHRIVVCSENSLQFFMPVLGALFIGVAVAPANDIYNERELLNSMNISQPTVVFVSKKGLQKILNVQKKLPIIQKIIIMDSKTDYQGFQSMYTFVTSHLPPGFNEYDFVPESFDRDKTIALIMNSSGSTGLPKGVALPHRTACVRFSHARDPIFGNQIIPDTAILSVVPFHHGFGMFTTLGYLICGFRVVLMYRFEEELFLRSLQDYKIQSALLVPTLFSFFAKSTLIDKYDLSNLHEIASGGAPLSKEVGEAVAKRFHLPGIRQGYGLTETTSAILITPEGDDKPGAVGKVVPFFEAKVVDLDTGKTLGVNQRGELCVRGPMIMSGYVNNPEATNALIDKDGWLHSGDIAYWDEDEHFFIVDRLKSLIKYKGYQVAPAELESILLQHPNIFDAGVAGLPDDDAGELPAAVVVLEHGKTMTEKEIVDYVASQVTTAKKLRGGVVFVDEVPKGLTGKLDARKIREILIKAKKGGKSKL
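Purified P. pyralis luciferase (10nM final) with 10uM D-luciferin and 10uM ATP (Km levels) in 50mM Tris acetate pH 7.5, 10mM Mg acetate, 0.01% Tween-20, 0.05% BSA; qHTS 6-point titration, ~60 µM downward; luminescence read.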
NPC1 promoter act: NPC1 promoter activation; hit rate 2.4% among 320,000; AID 485313; Potency, µM (highest dose often 9.22 µM), for inactives: at the highest dose activation, actives largely listed as activators; Huh7 NPC1 promoter luciferase reporter, 24 h; also: % of control where 0% means no effect; nearly all actives have a fitted effect of over 60% in size
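Stably transfected Huh7 (NPC1 promoter→luciferase), 1500 cells/well in Opti-MEM + 10% FBS, 2 h settle, then compound 24 h at 37 °C. Luminescence after 10 min with Amplite reagent.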
ELG1 genotox: genotoxicity induction in ELG1-luciferase HEK293T cells; HEK293T ELG1-luciferase reporter, luminescence, 16 h; Potency, µM (doses to about 46 µM), without a hit: top-dose activity change, positive = activation, usual class: activators; hit rate 1.3% among 330,000; AID 504466; also: % of control where 0% means no effect; nearly all actives have a fitted effect of over 60% in size
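16 hr compound incubation (37 °C, 5% CO2) of HEK293T cells carrying luciferase-tagged ELG1; luciferase then measured by ONE-Glo luminescence after 30 min at RT.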
Numbers without * were called inactive; ? = inconclusive; / = no result given; [ ] = remark or other dose. An excerpt weighted towards active compounds, which were near 7.4% of everything screened. Calls follow the shape of the dose curve; as a rule, active = well fitted curve in the direction sought with a large enough effect; inconclusive = small, poorly fitted or top-dose-only effect, or another doubt; inactive = no such curve, though single readings can be large; an effect the other way counts as inactive or inconclusive. Potency is read from the fitted curve at half-maximal effect.

SMILES	SMN2 splice up	Rab9 promoter act	p53 reactivation	FLuc modulator	NPC1 promoter act	ELG1 genotox
Cc1ccc(-c2noc(CN3CCOCC3)n2)cc1	?	2.8µM*	9%	17µM*	3.2µM*	?
CC(C)(C)c1ccc(COc2ccsc2C(=O)O)cc1	16%	?	?	15µM*	10%	18%
COc1ccc(/C=C/C(=O)NC(=S)NNC(=O)c2cnccn2)cc1	/	-24%	16%	17µM*	-15%	?
Cc1nc(N)sc1-c1csc(Nc2ncccn2)n1	5.6µM*	0.56µM*	?	3µM*	?	23µM*
CN(C)S(=O)(=O)c1ccc(SCC(=O)Nc2ccc3c(c2)OCCO3)nc1	/	-1%	6%	21µM*	11%	1%
O=C(CSc1ncnc2nc[nH]c12)c1ccc(Cl)cc1	/	17%	21%	-9%	12%	11%
COc1ccccc1-c1nn2c(=O)cc(C)nc2s1	?	?	11%	?	18%	?
Cc1ccc(Cl)cc1Nc1nn2c(=O)c3ccc(C(=O)NC4CCCCC4)cc3nc2s1	/	/	/	-2%	/	/
CSc1nc2ccc3nc(NC(=O)c4ccccc4)sc3c2s1	?	3.5µM*	?	?	3.2µM*	?
O=C(CCCN1C(=O)/C(=C/c2cccc(Br)c2)SC1=S)NCCCN1CCOCC1	/	-2%[1.84 µM]	13%	?	0%	-5%
O=[N+]([O-])c1ccc(O)c(-c2ccnc3cc(-c4ccccc4)nn23)c1	-12%	/	/	?	/	/
CC1(C)COC(c2coc3ccccc3c2=O)OC1	?	27%	?	17µM*	29%	?
CCCCCN(CCCCC)C(=O)[C@H](CCC(=O)O)NC(=O)c1ccc(Cl)c(Cl)c1	-10%[20.6 µM]	/	/	/	/	/
O=C(Nc1cccc(-c2nn[nH]n2)c1)c1ccc(Br)s1	/	27%	15%	12µM*	1%	-1%
O=Cc1cccc(OCc2cccc3ccccc23)c1	/	4µM*	?	27µM*	2.8µM*	?
O=C(N/N=C\c1cccc(F)c1)c1ccc(-c2ccccc2)cc1	/	13%	7%	-2%	19%	2%
COc1ccc(NC(C)=O)cc1NC(=O)C1CCCN1C(=O)c1cccs1 (stereo not given)	/	6%	-6%	-1%	0%	1%
O=C(Cc1csc(NC(=O)Nc2cccc(Cl)c2)n1)NCc1ccccn1	/	?	9%	2.7µM*	22%	2%
O=C(Nc1ccc(OC(F)(F)F)cc1)c1cnccn1	/	2.8µM*	-3%	12µM*	1.8µM*	?
O=C(Cc1ccc(Cl)cc1)OCc1nnc(-c2ccccc2)o1	-4%	-2%	-2%	-17%	-8%	2%
COc1ccccc1Nc1nc(-c2sc(N)nc2C)cs1	/	3%	/	?	0%	1%
O=S1(=O)[C@H]([C@H]2CC3c4ccccc4C2c2ccccc23)[C@@H](N2CCCCC2)[C@@H]1c1ccccc1	-21%[9.22 µM]	/	/	/	/	/
O=C(COc1ccc(-c2ccccc2)cc1)N/N=C/c1ccccc1Br	0%	-1%	3%	?	-3%	-1%
Cc1ccc(NC(=O)C(C)Sc2nc3c(c(=O)[nH]2)CCCC3)cc1Cl (stereo not given)	/	/	/	-1%	/	/
O=c1cc(OCc2ccccc2)cc[nH]1	/	2%	9%	2%	-1%	1%
CC(=O)N1c2ccc(S(=O)(=O)N3CCCCCC3)cc2CC1C(=O)NCc1ccc(Cl)cc1 (stereo not given)	/	/	/	-1%	/	/
